# Data as given in PubChem BioAssay (Tox21).
# “And” between values parts separate entries of the source, which are not always exact repeats. Equal values may be shown once. Results filed as inconclusive are left out. The source made the active and inactive calls. Calls follow the shape of the dose curve; as a rule, active = well fitted curve in the direction sought with a large enough effect in the repeat runs; inconclusive = weak or mixed curves; inactive = no such curve, though single readings can be large; an effect the other way counts as inactive or inconclusive. Starred links: 1 amine or outer side, 2 acyl side, 3 side chain; linkers in the order of their positions; H or OH if unused. Positions of bridges follow the written chain, without caps; N, C: chain ends. Non-standard residues stand in square brackets, D forms with d. Residues, ends and D or L forms follow the SMILES beside them. Chains are numbered I, II in the order given. Actinocin(9to1) = Cc1c2oc3c(C)ccc(C(=O)[*:1])c3nc-2c(C(=O)[*:2])c(N)c1=O; NMeV = CN[C@H](C(=O)O)C(C)C; Sar = CNCC(=O)O
# Assay: A CellTox Green Cytotoxicity Assay to monitor cytotoxicity in HEK293 cells - 16 hour (AID 1224888); also: nearly all actives have a fitted effect of over 35% in size; also: potency is read from the fitted curve at half-maximal effect
# Settings: CellTox Green fluorescence; series mostly up to 76.8 µM; activity change: at the top concentration
# In short: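 Fluorescence intensity, read at 0, 8, 16, 24, 32 and 40 h of compound treatment, reflected dye binding to DNA of dead HEK293 cells; compounds (23 nL, DMSO) were added 5 h after plating cells with reagent.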
# % is scaled to controls: 0 for no effect and ±100 for the full control effect.
Compound,Potency,activity change
"Cc1c2oc3c(C)ccc(C(=O)N[C@@H]4C(=O)N[C@H](C(C)C)C(=O)N5CCC[C@H]5C(=O)N(C)CC(=O)N(C)[C@@H](C(C)C)C(=O)O[C@@H]4C)c3nc-2c(C(=O)N[C@@H]2C(=O)N[C@H](C(C)C)C(=O)N3CCC[C@H]3C(=O)N(C)CC(=O)N(C)[C@@H](C(C)C)C(=O)O[C@@H]2C)c(N)c1=O (I: T[dV]P[Sar][NMeV] / II: T[dV]P[Sar][NMeV]; ester I:1-I:C, II:1-II:C; linker I:N-II:N via Actinocin(9to1))",inactive,
CC(C)(C)NCC(O)COc1ccccc1OCC1CCCO1 (stereo not drawn),,"10% [at 35.3 µM, hits give high values] (inactive)"
C=CS(=O)(=O)O,,-0.888% (inactive)
CC(=O)C1=C(C)[C@@H]2C[C@@]3(C1)[C@H](C)CC[C@H]3C2(C)C,inactive,
O=S(=O)(O)c1ccc2nc(-c3ccccc3)[nH]c2c1,inactive,
Cc1scc2c1N(C(=O)CN1CCN(C)CC1)c1ccccc1NC2=O,,"-0.687% [at 35.3 µM, hits give high values] (inactive)"
COC(c1ccccc1)(c1ccccc1)[C@H](Oc1nc(C)cc(C)n1)C(=O)O,,"-17.1% [at 35.3 µM, hits give high values] (inactive)"
OCCN1CCNCC1,inactive,
C1COC(NC(C2CC2)C2CC2)=N1,,"1.18% [at 35.3 µM, hits give high values] (inactive)"
Cc1cc(OCCOCC[N+](C)(C)Cc2ccccc2)ccc1C(C)(C)CC(C)(C)C,38.7 µM (active) and 23.9 µM (active),
CCN(CC)C(=O)Nc1ccc(OCC(O)CNC(C)(C)C)c(C(C)=O)c1 (stereo not drawn),,"-19.7% [at 35.3 µM, hits give high values] (inactive)"
CCCOC(=O)c1cc(O)c(O)c(O)c1,inactive,
CN1C(=O)c2ccc([N+](=O)[O-])cc2C1=O,,-5.95% (inactive)
CC(C)(C)c1ccccc1,,-4.02% (inactive)
Nc1nc2ccccc2[nH]1,inactive,
c1ccc2c(c1)CCCC2C1=NCCN1 (stereo not drawn),,"2.07% [at 35.3 µM, hits give high values] (inactive)"
O=C(Cl)c1cccc(C(=O)Cl)c1,inactive,
Cc1ccc(-c2cc(C(F)(F)F)nn2-c2ccc(S(N)(=O)=O)cc2)cc1,,"-1.9% [at 35.3 µM, hits give high values] (inactive)"
CCC(CO)(CO)COCC(CC)(CO)CO,,-1.04% (inactive)
Nc1cc(S(=O)(=O)O)cc2cc(S(=O)(=O)O)cc(O)c12,inactive,
O=C(O)Cn1cnnn1,,"-13% [at 35.3 µM, hits give high values] (inactive)"
c1cnc2cc3c(cc2n1)C1CNCC3C1,,"0.605% [at 35.3 µM, hits give high values] (inactive)"
CC(C)CCOC(=O)c1ccc(N(C)C)cc1,,"0.171% [at 35.3 µM, hits give high values] (inactive)"
CCN(CC)c1ccc2c(C)cc(=O)oc2c1,inactive,
CCCNC(C)C(=O)Nc1ccccc1C (stereo not drawn),,"-12.6% [at 35.3 µM, hits give high values] (inactive)"
CCOC(=O)C(C)C(C)=O (stereo not drawn),,1.89% (inactive)

# Assay: qHTS RealTime-Glo MT Cell Viability Assay in HepG2 cells - 0 hour (AID 1224889); also: nearly all actives have a fitted effect of over 50% in size
# Settings: RealTime-Glo luminescence; series mostly up to 76.8 µM; activity change, negative = cytotoxicity: at the top concentration
# In short: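 qHTS, HepG2, 600 cells/well, RealTime-Glo (NanoLuc + prosubstrate) added with cells; 5 h preincubation; DMSO compound addition; 37 C; luminescence at 0/8/16/24/32/40 h.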
Compound,"activity change, negative = cytotoxicity",Potency
CC(C)(C)NCC(O)c1cc(O)cc(O)c1 (stereo not drawn),-6.63% [at 35.3 µM] (inactive),
"Cc1c2oc3c(C)ccc(C(=O)N[C@@H]4C(=O)N[C@H](C(C)C)C(=O)N5CCC[C@H]5C(=O)N(C)CC(=O)N(C)[C@@H](C(C)C)C(=O)O[C@@H]4C)c3nc-2c(C(=O)N[C@@H]2C(=O)N[C@H](C(C)C)C(=O)N3CCC[C@H]3C(=O)N(C)CC(=O)N(C)[C@@H](C(C)C)C(=O)O[C@@H]2C)c(N)c1=O (I: T[dV]P[Sar][NMeV] / II: T[dV]P[Sar][NMeV]; ester I:1-I:C, II:1-II:C; linker I:N-II:N via Actinocin(9to1))",-15.8% [at 35.3 µM] (inactive),
C#CC(C)(CC)OC(=O)c1ccccc1C(=O)O (stereo not drawn),5.31% [at 35.3 µM] (inactive),
CC(C)(C)NCC(O)COc1ccccc1OCC1CCCO1 (stereo not drawn),-1.64% [at 35.3 µM] (inactive),
COc1ccc(Cc2cnc(N)nc2N)cc1OC,0.917% [at 35.3 µM] (inactive),
C=CS(=O)(=O)O,-0.155% (inactive),
CC(=O)C1=C(C)[C@@H]2C[C@@]3(C1)[C@H](C)CC[C@H]3C2(C)C,,inactive
O=S(=O)(O)c1ccc2nc(-c3ccccc3)[nH]c2c1,,inactive
Cc1scc2c1N(C(=O)CN1CCN(C)CC1)c1ccccc1NC2=O,3.37% [at 35.3 µM] (inactive),
COC(c1ccccc1)(c1ccccc1)[C@H](Oc1nc(C)cc(C)n1)C(=O)O,-6.02% [at 35.3 µM] (inactive),
OCCN1CCNCC1,,inactive
C1COC(NC(C2CC2)C2CC2)=N1,1.98% [at 35.3 µM] (inactive),
Cc1cc(OCCOCC[N+](C)(C)Cc2ccccc2)ccc1C(C)(C)CC(C)(C)C,-11.7% [at 35.3 µM] (inactive),
CC(=O)CC(=O)Nc1ccc2[nH]c(=O)[nH]c2c1,8.34% (inactive),
CCN(CC)C(=O)Nc1ccc(OCC(O)CNC(C)(C)C)c(C(C)=O)c1 (stereo not drawn),-1.25% [at 35.3 µM] (inactive),
CCCOC(=O)c1cc(O)c(O)c(O)c1,,inactive
CN1C(=O)c2ccc([N+](=O)[O-])cc2C1=O,1.45% (inactive),
CC(C)(C)c1ccccc1,6.39% (inactive),
Nc1nc2ccccc2[nH]1,,inactive

Compound,"activity change, negative = cytotoxicity",Potency
c1ccc2c(c1)CCCC2C1=NCCN1 (stereo not drawn),-0.127% [at 35.3 µM] (inactive),
O=C(Cl)c1cccc(C(=O)Cl)c1,,inactive
CCc1cc(C(C)(C)C)c(O)c(C(C)(C)C)c1,,inactive
CC[C@@H](N)CO,5.69% (inactive),
Cc1ccc(-c2cc(C(F)(F)F)nn2-c2ccc(S(N)(=O)=O)cc2)cc1,,inactive
CCCCCCCCCCCCCC[P+](CCCC)(CCCC)CCCC,,inactive
CCC(CO)(CO)COCC(CC)(CO)CO,1.55% (inactive),
Nc1cc(S(=O)(=O)O)cc2cc(S(=O)(=O)O)cc(O)c12,,inactive
O=C(O)Cn1cnnn1,1.05% [at 35.3 µM] (inactive),
Oc1ccc(Cl)cc1Cc1cc(Cl)ccc1O,,inactive
c1cnc2cc3c(cc2n1)C1CNCC3C1,-1.24% [at 35.3 µM] (inactive),
C=C(C)C(=O)O,,inactive
CCN(CC)CCOc1ccc(/C(=C(\Cl)c2ccccc2)c2ccccc2)cc1,,inactive
NCCCCCC(=O)O,-3.23% [at 35.3 µM] (inactive),
CC(C)CCOC(=O)c1ccc(N(C)C)cc1,-3.5% [at 35.3 µM] (inactive),
CCN(CC)c1ccc2c(C)cc(=O)oc2c1,-8.76% (inactive),
CCCNC(C)C(=O)Nc1ccccc1C (stereo not drawn),8.86% [at 35.3 µM] (inactive),
CCOC(=O)C(C)C(C)=O (stereo not drawn),0.491% (inactive),
